This passage reports Potency results from PubChem BioAssay (NCATS).

In this test the target is Tyrosyl-DNA phosphodiesterase 1 (Homo sapiens) (UniProt Q9NUW8). Put plainly: Confirmation Assay for Inhibitors of Tyrosyl-DNA Phosphodiesterase (TDP1) (AID 489007). Further: nearly all actives have a fitted effect of over 40% in size. Particulars: recombinant human TDP1 enzymatic activity, dose-response. A digest of the protocol:
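Confirmation of primary-screen follow-ups in a qHTS format. Substrate cleavage by Tdp1 (1 nM) of a 3'-phosphotyrosine-FITC, 5'-biotin oligo (15 nM) was monitored as decreased AlphaScreen signal after a 5 min room-temperature reaction.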

Inconclusive results are not listed. Unmarked numbers belong to inactive results. Activity calls are given as the source filed them. The call rests on the fitted dose curve; in most records, active means well fitted inhibition curve with a large enough effect; inconclusive means small, poorly fitted or top-dose-only effect; inactive means flat fitted curve, though single readings scatter.
Potency means the concentration at half of the fitted maximal effect.

Sequence of Tyrosyl-DNA phosphodiesterase 1 (Homo sapiens) (Q9NUW8 whole entry, looked up): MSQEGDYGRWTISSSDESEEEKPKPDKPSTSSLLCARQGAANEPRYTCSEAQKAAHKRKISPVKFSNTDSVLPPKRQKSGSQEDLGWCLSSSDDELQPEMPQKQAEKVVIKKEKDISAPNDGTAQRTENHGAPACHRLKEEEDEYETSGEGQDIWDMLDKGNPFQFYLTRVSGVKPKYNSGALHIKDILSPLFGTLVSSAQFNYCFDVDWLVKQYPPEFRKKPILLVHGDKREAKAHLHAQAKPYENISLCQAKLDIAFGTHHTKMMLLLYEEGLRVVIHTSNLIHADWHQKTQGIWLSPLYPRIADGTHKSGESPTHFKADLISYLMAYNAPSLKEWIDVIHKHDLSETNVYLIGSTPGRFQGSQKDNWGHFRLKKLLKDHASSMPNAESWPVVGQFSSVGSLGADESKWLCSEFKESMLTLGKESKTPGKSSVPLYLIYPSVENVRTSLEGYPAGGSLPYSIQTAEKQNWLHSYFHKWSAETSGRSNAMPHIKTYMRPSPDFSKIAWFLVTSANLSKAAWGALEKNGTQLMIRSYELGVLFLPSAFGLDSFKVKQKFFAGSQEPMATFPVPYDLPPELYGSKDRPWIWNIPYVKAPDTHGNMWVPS

Regarding `CC(=C/C(=O)O)/C=C/c1ccc(Cl)o1`, the Potency is 39.8 µM (active).
Then `Cc1ccnc(NS(=O)(=O)c2ccc(NC(=O)C3C4C=CC(C4)C3C(=O)O)cc2)n1` (configuration not stated), with 35.5 µM (active).
